Laboratory results as given in PubChem BioAssay.
The source made the active and inactive calls.

Experiment: PSAC antagonists in infected red cells, primary screen, cell-based, P. falciparum Indochina, OD700, 1 h (AID 1154)
Settings: P. falciparum Indochina infected RBC osmotic lysis, higher = more signal, called active from +8 up or from −8 down

z-score, inactive:
CCCCCN1CC=CC23O[C@@H]4/C=C\CCCOC(=O)C4[C@H]2C(=O)N(CCCO)[C@@H]3C1=O (stereo not given in full) 1.33
C=CCNC(=O)[C@@H]1[C@H]2C(=O)O[C@H](c3ccccc3)[C@H](c3ccccc3)N2[C@H](c2ccccc2OCCO)[C@@]12C(=O)N(C(=O)OCCOC)c1ccc(C#CCNC(N)=O)cc12 3.09
COCCOC(=O)N1C(=O)[C@@]2(c3cc(C#CCCO)ccc31)[C@H](C(=O)N1CCN(c3ncccn3)CC1)[C@H]1C(=O)O[C@H](c3ccccc3)[C@H](c3ccccc3)N1[C@@H]2c1ccccc1OCCO 2.63
COc1ccc(CCN2C(=O)[C@@]3(c4ccc([N+](=O)[O-])cc4)CC(=O)N(C4CCCCC4)[C@@H]3c3ccc(CO)cc32)cc1 -0.715
CCOC(=O)C[C@H]1[C@H](OC(=O)c2ccc(C(=O)c3ccccc3)cc2)[C@@H](NC(=O)c2ccc(-c3ccccc3)cc2)c2cc(OCCCO)ccc2N1C(=O)c1ccccc1 0.358
COC(=O)C(CC#Cc1ccc2c(c1)[C@]1(C(=O)N2)[C@H](c2ccc(O)cc2)N2[C@H](c3ccccc3)[C@H](c3ccccc3)OC(=O)[C@H]2[C@@H]1C(=O)Nc1nc2ccccc2s1)C(=O)OC 1.11
O=C1[C@H]2C=C(Br)[C@H](C[C@@H]2OCCCCO)[C@@]12CO2 1.31
COCCOC(=O)N1C(=O)[C@@]2(c3cc(C#CCCO)ccc31)[C@H](C(=O)Nc1nc3ccccc3s1)[C@H]1C(=O)O[C@H](c3ccccc3)[C@H](c3ccccc3)N1[C@@H]2c1ccc(OCCO)cc1 4.19
CCCCC(O)C1C=CC2C(=O)N(c3ccccc3)C(=O)C2N1Nc1ccccc1F (stereo not given) 0.449
O=C(NCc1ccccc1)[C@@H]1c2ccccc2C(=O)N(CC23CC4CC(CC(C4)C2)C3)[C@H]1c1ccc(CO)cc1 3.76

z-score, active:
Cc1ccc(C(C)CC(O)C2C=CC3C(=O)N(c4ccccc4)C(=O)C3N2Nc2ccc([N+](=O)[O-])cc2)o1 (stereo not given) 9.35
[N-]=[N+]=Nc1ccccc1C[C@]1(C(=O)NCC(O)CO)N=C(c2ccc(OCCCO)cc2)O[C@H]1c1ccccc1N=[N+]=[N-] (stereo not given in full) 29.2
C=C(CCCC)/C(=C/C[C@@H](OC(C)=O)c1ccccc1OCCO)c1cnc2ccccc2c1 21.1
OC([C@@H]1CC(c2ccccc2)=NO1)[C@H]1CC(c2ccccc2)=NO1 (stereo not given in full) 24.6
[N-]=[N+]=NCc1ccccc1[C@H]1OC(c2ccc(OCCCO)cc2)=N[C@@]1(Cc1ccccc1)C(=O)NCc1ccccc1 27.6

Experiment: PSAC antagonists in infected red cells, primary screen, cell-based, P. falciparum Indochina, OD700, 2 h (AID 1155);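 further: lysis reports solute entry through the parasite surface anion channel PSAC; channel blockers reduce lysis of infected cells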
Settings: P. falciparum Indochina infected erythrocytes, osmotic lysis OD700; higher = more signal, called active from +8 up or from −8 down

z-score, active:
[N-]=[N+]=NCc1ccccc1C[C@]1(C(=O)O)N=C(c2ccc(OCCCO)cc2)O[C@H]1c1ccccc1N=[N+]=[N-] 33.8
COc1ccc([Si](C)(C)[C@H]2[C@H](CCn3cc([C@H](O)c4ccccc4)nn3)O[C@@]3(C(=O)N(Cc4cccc(N5CCOC5=O)c4)c4ccccc43)[C@@H]2C)cc1 9.3
C=CC[C@]1(C(=O)NCCCOC)N=C(c2ccc(OCCCO)cc2)O[C@H]1c1ccccc1N=[N+]=[N-] 32.2
COCC(=C=CC[C@H](O)c1ccccc1OCCO)C[C@H](O)c1cc(Cl)cc(Cl)c1O 8.65
O=C(NCc1ccccc1)[C@@]1(CCS(=O)(=O)c2ccccc2)N=C(c2ccc(OCCCO)cc2)O[C@H]1c1ccccc1 10.4
[N-]=[N+]=Nc1ccccc1C[C@]1(C(=O)NCC(O)CO)N=C(c2ccc(OCCCO)cc2)O[C@H]1c1ccccc1N=[N+]=[N-] (stereo not given in full) 29
OC([C@@H]1CC(c2ccccc2)=NO1)[C@H]1CC(c2ccccc2)=NO1 (stereo not given in full) 9.43
[N-]=[N+]=NCc1ccccc1[C@H]1OC(c2ccc(OCCCO)cc2)=N[C@@]1(Cc1ccccc1)C(=O)NCc1ccccc1 23.5

z-score, inactive:
O=C1C2C=CC(C(O)C3CCCCC3)N(Nc3ccc([N+](=O)[O-])cc3)C2C(=O)N1c1ccccc1 (stereo not given) 4.73
C=CCNC(=O)[C@H]1[C@@H]2C(=O)O[C@@H](c3ccccc3)[C@@H](c3ccccc3)N2[C@@H](c2ccc(OCCO)cc2)[C@]12C(=O)N(C(=O)OCCOC)c1ccccc12 0.926
O=C1C2C=CC(C(O)c3c(F)cccc3Cl)N(Nc3ccccc3)C2C(=O)N1c1ccccc1 (stereo not given) 3.73
CC(C)c1ccc(NN2C(C(O)c3cc(C(F)(F)F)cc(C(F)(F)F)c3)C=CC3C(=O)N(c4ccccc4)C(=O)C32)cc1 (stereo not given) 1.88
O=C1O[C@H](c2ccccc2)[C@H](c2ccccc2)N2[C@H]1[C@@H](C(=O)NC[C@H](O)c1ccccc1)[C@]1(C(=O)Nc3ccccc31)[C@H]2c1ccc(OCCO)cc1 1.36
COC(=O)[C@@]1(Cc2ccc(F)cc2)[C@H]2c3cc(C(=O)N4CCCC4)n(Cc4ccc(C)o4)c3C[C@H]2CN1C(=O)c1ccccc1 0.713
COc1ccc(CCNC(=O)[C@@]2(C)c3ccccc3C(=O)N(Cc3cc(F)cc(C(F)(F)F)c3)[C@H]2c2ccc(CO)cc2)cc1 0.906
O=C1O[C@@H](c2ccccc2)[C@@H](c2ccccc2)N2[C@@H](c3ccc(OCCO)cc3)[C@]3(C(=O)Nc4ccccc43)[C@@H](C(=O)NC[C@H](O)c3ccccc3)[C@H]12 1.85
C=C(/C(=C/C[C@@H](OC(C)=O)c1ccc(OCCO)cc1)c1cnc2ccccc2c1)C(C)C 2.26
O=C1OCC=C[C@H]2OC34C=CCN(CCN5CCOCC5)C(=O)[C@H]3N(CCCO)C(=O)[C@@H]4[C@@H]12 (stereo not given in full) -0.385
COC(=O)c1c(CC[C@@H](CO)NC(=O)N2CCC[C@H]2Cn2cc(-c3ccccn3)nn2)oc(C(C)=O)c1C(=O)OC -0.448
C=CCN(Cc1ccccc1)C(=O)C(c1cccs1)N(CCOCCO)C(=O)/C=C\C(=O)O (stereo not given) -0.398
CCN(CC)c1ccc(N2CC=CC34O[C@@H]5/C=C\CCCOC(=O)C5[C@H]3C(=O)N(CCO)[C@@H]4C2=O)cc1 (stereo not given in full) 0.175
C=CC[C@@]1(C(N)=O)N=C(c2ccc(OCCCO)cc2)O[C@@H]1c1ccccc1CN=[N+]=[N-] 4.04
O=C1c2ccccc2[C@](Cc2ccccc2I)(C(=O)NC2CC2)[C@H](c2ccc(CO)cc2)N1C1CCCCC1 5.2
CCCCCN1CC=CC23O[C@@H]4/C=C\CCCOC(=O)C4[C@H]2C(=O)N(CCCO)[C@@H]3C1=O (stereo not given in full) 0.212
C=CCNC(=O)[C@@H]1[C@H]2C(=O)O[C@H](c3ccccc3)[C@H](c3ccccc3)N2[C@H](c2ccccc2OCCO)[C@@]12C(=O)N(C(=O)OCCOC)c1ccc(C#CCNC(N)=O)cc12 0.483
COCCOC(=O)N1C(=O)[C@@]2(c3cc(C#CCCO)ccc31)[C@H](C(=O)N1CCN(c3ncccn3)CC1)[C@H]1C(=O)O[C@H](c3ccccc3)[C@H](c3ccccc3)N1[C@@H]2c1ccccc1OCCO 1.14
COc1ccc(CCN2C(=O)[C@@]3(c4ccc([N+](=O)[O-])cc4)CC(=O)N(C4CCCCC4)[C@@H]3c3ccc(CO)cc32)cc1 -0.0259
CCOC(=O)C[C@H]1[C@H](OC(=O)c2ccc(C(=O)c3ccccc3)cc2)[C@@H](NC(=O)c2ccc(-c3ccccc3)cc2)c2cc(OCCCO)ccc2N1C(=O)c1ccccc1 0.135
COC(=O)C(CC#Cc1ccc2c(c1)[C@]1(C(=O)N2)[C@H](c2ccc(O)cc2)N2[C@H](c3ccccc3)[C@H](c3ccccc3)OC(=O)[C@H]2[C@@H]1C(=O)Nc1nc2ccccc2s1)C(=O)OC -0.314
O=C1[C@H]2C=C(Br)[C@H](C[C@@H]2OCCCCO)[C@@]12CO2 0.317
Cc1ccc(C(C)CC(O)C2C=CC3C(=O)N(c4ccccc4)C(=O)C3N2Nc2ccc([N+](=O)[O-])cc2)o1 (stereo not given) 2.22
COCCOC(=O)N1C(=O)[C@@]2(c3cc(C#CCCO)ccc31)[C@H](C(=O)Nc1nc3ccccc3s1)[C@H]1C(=O)O[C@H](c3ccccc3)[C@H](c3ccccc3)N1[C@@H]2c1ccc(OCCO)cc1 1.5
CCCCC(O)C1C=CC2C(=O)N(c3ccccc3)C(=O)C2N1Nc1ccccc1F (stereo not given) 1.49
C=C(CCCC)/C(=C/C[C@@H](OC(C)=O)c1ccccc1OCCO)c1cnc2ccccc2c1 4.29
O=C(NCc1ccccc1)[C@@H]1c2ccccc2C(=O)N(CC23CC4CC(CC(C4)C2)C3)[C@H]1c1ccc(CO)cc1 0.295
